Source: PubChem BioAssay AID651946 (Broad Institute, 2012)
Entries with a potency or affinity are not part of this list. Calls of active or inactive are those of the source.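 Rule for the calls: active = toxic compound whose fitted half-effect dose of signal loss is at most twice its top tested dose; inconclusive = flat fit losing 30 to 70% signal, or poor fit; inactive = the rest.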

assay: cytotoxicity in HeLa cells, dose response, cytotoxicity control, cell-based, plate reader, dry powder (AID 651946); conditions: HeLa viability, ATP luminescence (CellTiter-Glo), 48 h; series mostly up to 26 µM; activity change, negative = cytotoxicity: at the top concentration

Question: With Clc1ccc(-c2nnc(SCc3ccccc3)o2)cc1 as the compound, how does the “activity change, negative = cytotoxicity” value read?
Answer: 9.97% (inactive)

Question: For COc1ccc(CSc2nnc(-c3ccccc3)o2)cc1, which “activity change, negative = cytotoxicity” value is on record?
Answer: -12.5% (inactive)

Question: For c1ccc(CSc2nnc(-c3ccccc3)o2)cc1, which “activity change, negative = cytotoxicity” value is on record?
Answer: -8.64% (inactive)
